Assay results from PubChem BioAssay (NCATS).
Where “and” joins values, the source holds several entries; their conditions need not be identical. Identical values can stand only once. Results filed as inconclusive are left out. Calls of active or inactive are those of the source. The call rests on the fitted dose curve; in most records, active means well fitted curve in the direction sought with a large enough effect; inconclusive means small, poorly fitted or top-dose-only effect, or another doubt; inactive means no such curve, though single readings can be large; an effect the other way counts as inactive or inconclusive.

Key:
[1] = qHTS of pediatric cancer cell lines to identify multiple opportunities for drug repurposing: Primary screen for U-2 OS cells (AID 1347096); further: nearly all actives have a fitted effect of over 50% in size
Summary of the method: (§1)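 Viability after 48 h compound treatment at 37C, 500-1,000 cells/well, read as ATP luminescence with CellTiter-Glo. Primary screens used 11-point (MIPE, 0.78 nM-46 µM) or 8-point (NPC, 0.59 nM-46 µM) final concentrations; follow-up screens used 11-point dilutions.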

[2] = qHTS of pediatric cancer cell lines to identify multiple opportunities for drug repurposing: Primary screen for NB1643 cells (AID 1347099); further: nearly all actives have a fitted effect of over 50% in size; further: potency means the concentration at half of the fitted maximal effect
Summary of the method: (§2)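 Readout: CellTiter-Glo luminescence, 48 h treatment. Controls DMSO (neutral) and bortezomib 2.3 µM final (positive). Potency and efficacy taken from primary-screen concentration-response curves.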

[3] = qHTS of pediatric cancer cell lines to identify multiple opportunities for drug repurposing: Primary screen for LAN-5 cells (AID 1347100); further: potency means the concentration at half of the fitted maximal effect
Summary of the method: as §1

[4] = qHTS of pediatric cancer cell lines to identify multiple opportunities for drug repurposing: Primary screen for BT-12 cells (AID 1347101); further: nearly all actives have a fitted effect of over 25% in size; further: potency means the concentration at half of the fitted maximal effect
Summary of the method: (§3)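 Cells (500-1,000/well) rested 5 h, then received compounds for 48 h; metabolically active cells were measured by CellTiter-Glo luminescence. Final concentrations spanned up to 46 µM (MIPE, 11-point) or 0.59 nM-46 µM (NPC, 8-point) in primary screens, 11-point in follow-ups.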

[5] = qHTS of pediatric cancer cell lines to identify multiple opportunities for drug repurposing: Primary screen for Rh18 cells (AID 1347102); further: nearly all actives have a fitted effect of over 65% in size; further: potency means the concentration at half of the fitted maximal effect
Summary of the method: as §1

[6] = qHTS of pediatric cancer cell lines to identify multiple opportunities for drug repurposing: Primary screen for OHS-50 cells (AID 1347103); further: nearly all actives have a fitted effect of over 40% in size; further: potency means the concentration at half of the fitted maximal effect
Summary of the method: as §3

[7] = qHTS of pediatric cancer cell lines to identify multiple opportunities for drug repurposing: Primary screen for RD cells (AID 1347104); further: nearly all actives have a fitted effect of over 55% in size; further: potency means the concentration at half of the fitted maximal effect
Summary of the method: as §2

[8] = qHTS of pediatric cancer cell lines to identify multiple opportunities for drug repurposing: Primary screen for MG 63 (6-TG R) cells (AID 1347105); further: nearly all actives have a fitted effect of over 50% in size; further: potency means the concentration at half of the fitted maximal effect
Summary of the method: as §2

[9] = qHTS of pediatric cancer cell lines to identify multiple opportunities for drug repurposing: Primary screen for Saos-2 cells (AID 1347097); further: nearly all actives have a fitted effect of over 40% in size; further: potency means the concentration at half of the fitted maximal effect
Summary of the method: as §2

[10] = qHTS of pediatric cancer cell lines to identify multiple opportunities for drug repurposing: Primary screen for SK-N-SH cells (AID 1347098); further: nearly all actives have a fitted effect of over 65% in size; further: potency means the concentration at half of the fitted maximal effect
Summary of the method: as §3

Measured: Potency

O=S(=O)(c1cccc2cnccc12)N1CCCNCC1
not listed: [8] | [9] | [10]
inactive: all other assays above

CN(Cc1cc(Br)cc(Br)c1N)C1CCCCC1
inactive: [1] | [2] | [3] | [4] | [5] | [7]

CC(C)Cn1cnc2c(N)nc3ccccc3c21
inactive: [1] | [5] | [8]

N=C(N)c1ccc(OCCCCCOc2ccc(C(=N)N)cc2)cc1
active: [2] 20.9 µM | [4] 2.46 µM and 4.85 µM | [7] 18.7 µM
inactive: [1]

COc1cnc(NS(=O)(=O)c2ccc(N)cc2)nc1
inactive: [1] | [9] | [4] | [5] | [6] | [8]

Nc1nc(F)nc2c1ncn2[C@@H]1O[C@H](CO)[C@@H](O)[C@@H]1O
active: [9] 150 nM and 935 nM | [2] 0.372 µM | [3] 11.9 µM and 469 nM | [4] 1.53 µM | [6] 55 nM and 485 nM | [7] 0.833 µM

Cc1c(-c2ccc(O)cc2)n(Cc2ccc(OCCN3CCCCCC3)cc2)c2ccc(O)cc12
inactive: [1] | [2] | [5] | [7]

COC(=O)Nc1nc2ccc(S(=O)c3ccccc3)cc2[nH]1 (stereo unspecified)
active: [9] 8.33 µM | [10] 1.54 µM and 19.2 µM | [3] 944 nM and 11.8 µM | [4] 2.46 µM | [6] 1.1 µM and 24.3 µM

OCc1ccc(-c2nn(Cc3ccccc3)c3ccccc23)o1
active: [6] 1.72 µM
not listed: [9] | [10]
inactive: all other assays above

CNCC[C@H](Oc1cccc2ccccc12)c1cccs1
inactive: [1] | [3]
active: [6] 15.5 µM | [7] 26.6 µM and 4.69 µM

COc1ccc2cc3[n+](cc2c1OC)CCc1cc2c(cc1-3)OCO2
inactive: [1] | [10]
active: [2] 15 µM and 18.7 µM | [3] 10.6 µM and 16.6 µM | [4] 3.09 µM and 4.32 µM | [6] 4.37 µM and 7.69 µM | [7] 10.5 µM | [8] 26.6 µM

C[C@@H](NCCCc1cccc(C(F)(F)F)c1)c1cccc2ccccc12
inactive: [1] | [2] | [3] | [4] | [5]

COc1cc2ncnc(Nc3cccc(Cl)c3)c2cc1OC
active: [10] 8.57 µM | [2] 0.372 µM | [6] 24.3 µM

Cc1cccc(N(C)C(=S)Oc2ccc3ccccc3c2)c1
inactive: [1] | [3] | [5] | [7]
active: [6] 24.6 µM

O=C(O)c1ccc(-n2nc(-c3ccccc3O)nc2-c2ccccc2O)cc1
inactive: [3] | [5]
active: [6] 21.7 µM

COC(=O)Nc1nc2ccc(C(=O)c3ccccc3)cc2[nH]1
inactive: [5]
active: [9] 66.8 nM and 662 nM | [10] 8.57 µM | [3] 469 nM | [4] 347 nM and 2.43 µM | [6] 138 nM and 1.53 µM | [7] 1.66 µM | [8] 84.1 nM and 935 nM

NC(=O)c1ccc2[nH]ccc2c1
not listed: [6] | [8] | [9]
inactive: all other assays above

O[C@@H](CNC[C@H](O)[C@H]1CCc2cc(F)ccc2O1)[C@@H]1CCc2cc(F)ccc2O1
active: [9] 26.4 µM | [4] 27.3 µM | [6] 24.3 µM and 27.6 µM | [7] 33.2 µM

CC(=O)[C@H]1CC[C@H]2[C@@H]3CCC4=CC(=O)CC[C@]4(C)[C@H]3CC[C@]12C
inactive: [1]
active: [10] 12.1 µM | [2] 2.96 µM | [4] 24.3 µM | [6] 19.3 µM | [8] 11.8 µM

Cc1ccc(S(=O)(=O)N[C@@H](Cc2ccccc2)C(=O)CCl)cc1
active: [9] 9.35 µM | [10] 21.5 µM | [2] 20.9 µM | [3] 16600 nM | [6] 19.3 µM | [7] 26.4 µM | [8] 29.6 µM

CN(C)c1ccc(C(=C2C=CC(=[N+](C)C)C=C2)c2ccc(N(C)C)cc2)cc1
active: [9] 2.11 µM and 418 nM | [2] 3.35 µM and 7.43 µM | [3] 1.68 µM and 526 nM | [4] 1.38 µM and 611 nM | [5] 750 nM and 332 nM | [6] 978 nM and 217 nM | [7] 1.88 µM and 662 nM | [8] 2.66 µM and 1.48 µM

CNS(=O)(=O)CCc1ccc2[nH]cc(C3CCN(C)CC3)c2c1
inactive: [1] | [9] | [5]

CCCCc1oc2ccc(NS(C)(=O)=O)cc2c1C(=O)c1ccc(OCCCN(CCCC)CCCC)cc1
active: [9] 18.7 µM and 23.7 µM | [10] 27.1 µM and 17.2 µM | [2] 18.7 µM | [3] 11.8 µM and 18.8 µM | [4] 19.3 µM and 12.3 µM | [5] 18.7 µM | [6] 10.9 µM and 15.5 µM | [7] 18.7 µM and 23.7 µM

Oc1c(Cl)cc(Cl)c2cccnc12
active: [9] 16.6 µM | [2] 2.66 µM and 6.62 µM | [3] 5.96 µM and 18.7 µM | [4] 27.6 µM and 30.6 µM | [6] 12.3 µM and 27.3 µM | [7] 5.31 µM and 26.4 µM

CCCc1nc(C)c2c(=O)[nH]c(-c3cc(S(=O)(=O)N4CCN(CC)CC4)ccc3OCC)nn12
active: [4] 12.2 µM

Cc1nnc(NS(=O)(=O)c2ccc(N)cc2)s1
inactive: [1] | [9] | [4]

CCOC(=O)c1ccc(C#Cc2ccc3c(c2)C(C)(C)CCS3)nc1
active: [6] 777 nM and 54.4 nM
not listed: [3] | [9]
inactive: all other assays above
